Screens: PubChem BioAssay, several laboratories
Measles CPE: protection of cells from measles virus. Measles virus-infected cells, CPE protection, absorbance. protection (pct of control), % at 4 µM. 140,000 tested, 1.5% active; in the data active means protection mostly above about 24%, no sharp cut-off; inactive means mostly below about 26%
sEH act: soluble epoxide hydrolase (human) activation. AID 717. P34913. purified human sEH enzymatic activity, activator screen. activation, % at 2 µM. 91,000 tested, 0.04% active; in the data active means activation above about 37%
LYP act: activators of human LYP (PTPN22) phosphatase; Q9Y2R2; recombinant LYP, DiFMUP fluorescence; 0 = plate median, 100 = signal doubled; activation, % at 2 µM; 96,000 tested, 0.11% active; AID 697;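 active means activation at 2 µM above a set limit, the mean plus 5 SD, cut at about 37% in these data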
Target sequence (Q9Y2R2 whole entry, looked up): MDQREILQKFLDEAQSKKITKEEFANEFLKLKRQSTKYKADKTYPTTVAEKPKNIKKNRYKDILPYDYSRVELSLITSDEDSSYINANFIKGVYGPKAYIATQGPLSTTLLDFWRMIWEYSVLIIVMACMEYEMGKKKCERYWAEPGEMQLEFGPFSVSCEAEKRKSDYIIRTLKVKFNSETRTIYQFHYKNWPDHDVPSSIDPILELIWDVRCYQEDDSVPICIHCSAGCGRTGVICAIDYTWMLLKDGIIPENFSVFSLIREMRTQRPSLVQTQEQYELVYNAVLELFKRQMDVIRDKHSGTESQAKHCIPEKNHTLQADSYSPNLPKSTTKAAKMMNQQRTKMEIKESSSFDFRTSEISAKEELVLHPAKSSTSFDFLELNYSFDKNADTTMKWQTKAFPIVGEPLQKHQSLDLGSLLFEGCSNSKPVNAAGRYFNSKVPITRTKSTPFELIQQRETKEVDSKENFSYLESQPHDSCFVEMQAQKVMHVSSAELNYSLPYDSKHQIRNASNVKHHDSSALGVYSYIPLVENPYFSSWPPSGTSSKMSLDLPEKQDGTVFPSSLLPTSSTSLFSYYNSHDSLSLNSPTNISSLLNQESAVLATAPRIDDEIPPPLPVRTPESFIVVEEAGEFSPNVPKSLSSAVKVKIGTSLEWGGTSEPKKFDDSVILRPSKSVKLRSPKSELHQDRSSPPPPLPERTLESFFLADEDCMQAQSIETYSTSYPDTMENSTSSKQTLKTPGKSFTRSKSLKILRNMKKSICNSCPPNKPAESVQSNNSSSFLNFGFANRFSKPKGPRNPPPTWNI
sEH inh: inhibitors of human soluble epoxide hydrolase; P34913; recombinant human sEH enzymatic activity assay; inhibition, % at 2 µM; 91,000 tested, 0.34% active; AID 707; in the data active means inhibition above about 80%
PTPN22 inh 2: inhibitors of human LYP (PTPN22) phosphatase; Q9Y2R2; recombinant LYP catalytic domain, DiFMUP fluorescence; inhibition, % at 2 µM; 96,000 tested, 0.21% active;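 active means inhibition at 2 µM at or above a set limit, the screen mean plus 3 SD, cut at about 24% in these data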;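 further: 0% = DMSO with enzyme and 100% = enzyme fully blocked by orthovanadate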
The depositor's hits bear a star; nt = no result shown. An excerpt weighted towards active compounds, which were near 1.7% of everything screened.

SMILES	Measles CPE	sEH act	LYP act	sEH inh	PTPN22 inh 2
C=C(C)CC1(NC(C)c2ccccc2)CCCCC1 (stereo unspecified)	6.5	nt	nt	nt	nt
O=c1cc(-c2ccc([N+](=O)[O-])cc2)nc2cc(-c3ccc(F)cc3)[nH]n12	5.7	nt	nt	nt	nt
CC1(c2ccccc2)NC(=O)N(Cc2ccc([N+](=O)[O-])cc2)C1=O (stereo unspecified)	53.2*	nt	nt	nt	nt
COc1cccc(NC(=O)COC(=O)c2nc3nccc(C)n3n2)c1	75.6*	11.8	-3.8	-9.8	5.4
CCOC(=O)c1ccc(NC(=O)CSc2nc(NC(=O)c3ccccc3)c3c(C)c(C)oc3n2)cc1	4.4	5.8	-23.9	-8.8	25.3*
CCOc1ccccc1Nc1nnc(SCC(=O)Nc2cccc(S(=O)(=O)NC3=NCCCCC3)c2)s1	7.0	nt	nt	nt	nt
Cc1ccc(Nc2cc(C)nn2-c2nc(C)cc(C)n2)cc1	6.2	8.5	0.2	-8.5	-0.3
O=C(Nc1ccc2c(c1)OCCO2)NC12CC3CC(CC(C3)C1)C2	6.0	-97.3	5.2	97.3*	-10.7
CCN(CC)S(=O)(=O)c1ccc(N2CCOCC2)c(NS(=O)(=O)c2cc(C(C)(C)C)ccc2C)c1	7.2	nt	nt	nt	nt
CCC(C)NC(=O)Nc1ccc2c(c1)N(C)C(=O)c1ccccc1S2 (stereo unspecified)	8.7	-88.0	-13.6	87.8*	12.7
COC(=O)c1sccc1NC(=O)c1ccc(OC)cc1	3.2	-3.4	5.3	2.7	-10.8
COc1ccccc1-c1cc(SC)c(C#N)c(=O)o1	18.6	nt	nt	nt	nt
CN(C)C(=S)SCC(=O)Nc1ccc(Cl)cc1Cl	21.4	nt	nt	nt	nt
O=C(COC(=O)c1ccccc1)NCc1ccco1	25.9*	-0.2	-0.1	-1.7	-1.2
O=C(CC(C(=O)O)c1ccccc1)Nc1ccccc1 (stereo unspecified)	14.6	nt	nt	nt	nt
COc1cc(C(=O)Nc2ccc3c(c2)OCO3)ccc1-n1cnnn1	14.1	-0.1	2.6	1.8	-4.3
COc1ccc(C(NC(=O)CNC(C)=O)C(=O)Nc2ccc3c(c2)OCCO3)cc1 (stereo unspecified)	17.0	-18.4	6.8	19.9	-8.5
CNc1nc(C)c(C(=O)c2ccc(Cl)cc2)s1	14.2	19.3	6.7	-16.8	-10.0
Cc1cc(C(F)F)nn1CC(=O)Nc1cc([N+](=O)[O-])ccc1F	4.1	nt	nt	nt	nt
O=C1CCC(C(=O)OCc2c(Cl)cccc2Cl)N1 (stereo unspecified)	1.6	-1.6	-5.9	3.5	8.7
Cc1cc(-c2ccccc2)nc(N2CCC(C(=O)NCc3ccccc3Cl)CC2)n1	7.0	-81.6	1.1	82.5*	-1.6
C/C(O)=C\c1nc2ccccc2oc1=O	27.8*	-0.3	12.4	3.1	-9.4
COC(=O)c1cc(Br)c(=O)n(Cc2ccco2)c1	37.1*	nt	-4.7	nt	2.0
CCCCCc1cc(O)c2c(C)cc(=O)oc2c1	63.5*	1.6	5.1	-3.1	-7.5
CC(C)C(C(=O)O)N1C(=O)/C(=C/C=C/c2ccco2)SC1=S (stereo unspecified)	0.6	-5.4	-25.1	5.8	29.1*
SMILES	Measles CPE	sEH act	LYP act	sEH inh	PTPN22 inh 2
CCNc1cc2oc(=O)c(CN3CCOCC3)c(C)c2cc1C	42.9*	6.0	2.4	-5.7	-4.4
C=CCn1c(SCC(=O)NCc2ccc3c(c2)OCO3)nc2scc(-c3ccccc3)c2c1=O	8.9	-6.5	0.0	9.7	2.1
CCN1CC2([N+](=O)[O-])C=CC(=O)C([N+](=O)[O-])(C1)C2CC(=O)c1ccccc1 (stereo unspecified)	27.4*	3.5	-0.6	-5.3	0.2
COc1cc(/C=C/C(=O)OCC(=O)NC(=O)NC23CC4CC(CC(C4)C2)C3)ccc1OCC#N	8.4	nt	nt	nt	nt
CC(=O)NS(=O)(=O)c1ccc(NC(=O)CN2C(=O)C3C4C=CC(C4)C3C2=O)cc1 (stereo unspecified)	21.5	nt	nt	nt	nt
COc1cccc(C(=O)Nc2ccc(S(=O)(=O)Nc3nccc(C)n3)cc2)c1	29.8*	nt	nt	nt	nt
Cc1ccc2[nH]c(O)c(N=NC(=O)C(C)n3cnc4ccccc4c3=O)c2c1 (stereo unspecified)	16.6	nt	nt	nt	nt
CC(C)NC(=O)COC(=O)CNC(=O)c1cc(Cl)cc([N+](=O)[O-])c1	13.0	nt	nt	nt	nt
Clc1ccc(-n2nnnc2CN2CCOCC2)cc1	14.4	6.5	5.4	-3.0	0.1
O=C(Cc1ccc(Cl)cc1)Nc1ccccc1Sc1ccccc1	8.9	nt	nt	nt	nt
O=C(c1scc2c1CCCC2)N1CCCCC1	36.0*	8.5	10.1	-9.4	-11.7
CCCCCn1c(=O)[nH]c2cc(C(=O)NCCc3ccc(OC)c(OC)c3)ccc2c1=O	38.3*	-68.7	-7.3	67.9	6.4
O=c1c2cccc3c2c(nn1CN1CCOCC1)-c1ccccc1-3	58.7*	-4.9	3.7	4.0	-4.4
CCCCCCCCCCCCCCCC[n+]1cccc2ccccc21	5.0	nt	nt	nt	nt
O=C(c1ccc(S(=O)(=O)Nc2ccc(F)cc2)cc1)N1CCN(C(=O)c2ccco2)CC1	18.1	-8.2	3.2	9.5	-1.5
COc1cc(NC(=O)CN2CCC(Cc3ccccc3)CC2)c(C)cc1[N+](=O)[O-]	69.5*	nt	nt	nt	nt
CN(C)CCCN(C(=O)c1cccs1)c1nc(-c2ccccc2)cs1	39.9*	-4.7	1.6	5.3	-2.8
Cc1cc(C)c(NC(=O)c2ccc[n+](Cc3ccc([N+](=O)[O-])cc3)c2)c(C)c1	10.1	nt	nt	nt	nt
O=C(Nc1ccc2c(c1)OCCO2)c1ccc(Cl)c([N+](=O)[O-])c1	20.2*	nt	nt	nt	nt
N#Cc1ccsc1NC(=O)CN1CCN(S(=O)(=O)c2ccccc2C(F)(F)F)CC1	7.4	nt	nt	nt	nt
Cc1cc(OC(F)F)ccc1NC(=O)Nc1ccc([N+](=O)[O-])cc1	4.7	nt	nt	nt	nt
Cc1ccc2nc(Cl)c(CN(Cc3cccs3)C(=O)C3CC3)cc2c1	37.4*	9.3	-3.6	-7.4	6.6
CCOc1ccc(Br)cc1S(=O)(=O)Nc1ccc(N2CCOCC2)cc1	76.9*	-1.6	-4.4	2.9	4.3
Cc1cccc(N2C(=O)CN(Cc3sccc3C)C2=S)c1	0.9	nt	nt	nt	nt
CCOC(=O)N1CCN(C(=O)c2ccc3c(c2)sc2nc(-c4ccc(OC)cc4)cn23)CC1	63.4*	-8.6	5.8	7.9	-6.5
SMILES	Measles CPE	sEH act	LYP act	sEH inh	PTPN22 inh 2
CCc1ccc2ncc(S(=O)(=O)c3ccc(C)c(C)c3)c(N3CCCC3)c2c1	3.4	nt	nt	nt	nt
CCCCN1CC2([N+](=O)[O-])C=CC(=O)C([N+](=O)[O-])(C1)C2CC(=O)c1ccccc1 (stereo unspecified)	5.6	nt	nt	nt	nt
COc1ccccc1CNC(=O)CCCc1ccccc1	11.1	nt	nt	nt	nt
CNC(=O)C12CC3CC(CC(Cl)(C3)C1)C2	10.0	nt	nt	nt	nt
Cc1ccc(S(=O)(=O)NNC(=O)c2sc3nc(C)cc(C)c3c2-n2cccc2)cc1	4.9	16.7	0.2	-14.0	1.3
CC(C)CCNC(=O)CCCOc1ccccc1	45.3*	-32.8	-4.4	28.9	6.5
C/C=C/C(=O)OCC(=O)Nc1c(Cl)cccc1Cl	29.8*	5.7	-3.2	-4.8	0.8
O=C1CCC(=O)N1c1ccc(CSc2nnnn2C2CCCCC2)cc1	19.4*	-8.6	-0.6	10.3	-0.9
CC(=O)Nc1ccc(-c2csc(NC(=O)C3CCN(S(=O)(=O)c4cccs4)CC3)n2)cc1	67.9*	nt	nt	nt	nt
